For 40 compounds, viability results are on record in PubChem BioAssay.

Molecules are shown by their SMILES. Results filed as inconclusive are left out. Values without a mark were called inactive.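 How the source made its calls, unless noted: active means viability at or below 27.92% in each of two runs, the all-compound median minus 4 SD; inconclusive means no clear call, values can overlap the other calls; inactive means the rest.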

Broadly, the viability is a read-out of living cells in per cent, often relative to untreated cells.

The first test can be described thus: viability of HCT116 without oncogenic beta-catenin – human colon tumor cells, pilot screen (AID 823;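 active means cell viability at or below a set limit in both duplicate runs, the limit being the all-compound median minus 4 SD, cut at about 23% in these data, passing the limit was not always enough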;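 further: 0% = wells killed by 20 µM Hyamine and 100% = untreated DMSO cell wells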). The settings on record: HCT116 beta-catenin knockout viability, CellTiter-Glo, 60 h; at 10 µM; stronger effect = lower value.
In the case of `O=C(CN1CCOCC1)Nc1cc(Cl)ccc1Cl`, the viability was 92.6%.
Still for that read-out and setting: then `COc1ccc(S(=O)(=O)Cc2ccc(C(=O)NC(C)C)o2)cc1`, with 108%; and `CCCCCn1c(CN2CC(C)OC(C)C2)nc2c1c(=O)n(C)c(=O)n2C` (stereo not given), with 95.3%; and `COC(=O)C1CCN(C(=O)c2ccccc2NC(C)=O)CC1`, with 101%.
On the same count and under the same terms, in the case of `CCN1CCN(c2cc(C)c3cc(NC(=O)Cc4ccc(OC)c(OC)c4)ccc3n2)CC1` it was 75.5%; in that of `CNC(=O)c1cc2cc(OC)ccc2n1CCN(C)C`, 92%.
The same measure, in the same setting: in the case of `COc1ccc(NC(=O)CSc2nnc(-c3ccccn3)n2N)cc1` it was 101%.
In the case of `COc1cc(C)c(N(C(C)=O)c2ccccc2)c(C)c1`, the viability is 92.2%.
Still for that read-out and setting: in the case of `CCc1ccc(N2CCN(C(=O)c3ccc(OC)c(OC)c3)CC2)cc1` it was 57.3%.
On the same count and under the same terms, in the case of `O=C(C1CCC(CNc2c(N3CCOCC3)c(=O)c2=O)CC1)N1CCN(c2ccccc2)CC1` (stereo not given) it was 95.8%.
On the same count and under the same terms, then `CC1(C)C(=O)OC(C(=O)c2ccccc2)C(C)(C)C1=O` (stereo not given), with 105%; and `c1ccc(Sc2nc(N3CCCCC3)nc(N3CCCCC3)n2)nc1`, with 89.3%; and `COC(=O)c1nc2n(n1)C(c1cccc(Cl)c1)C1=C(CC(C)(C)CC1=O)N2` (stereo not given), with 98.7%.
`CCN(CC)C(=O)Cn1c(=O)n(-c2ccccc2)c(=O)n1CC(=O)N(CC)CC`: the viability is 103%.
The same measure, in the same setting: in the case of `CN(C)c1ccc(C2N(c3ccc(Cl)cc3)C(=O)C3CCCN32)cc1` (stereo not given) it was 98.1%; in that of `O=C(CN1C(=O)c2ccccc2C1=O)Nc1cccc2cccnc12`, 104%.
Turning to `O=C(Cn1ncc2ccccc21)N1CCc2ccccc21`, the viability was 72.2%.
Take `O=C(C1CCCN(S(=O)(=O)c2ccccc2)C1)N1CCCCCC1` (stereo not given): the viability was 79.6%.
Still for that read-out and setting: in the case of `Cc1cccc(NC(=O)c2ccc(S(=O)(=O)N3CCCCC3)cc2)n1` it was 94.5%; in that of `CC(=O)NC(CCS(C)(=O)=O)C(=O)Nc1cccc(Cl)c1Cl` (stereo not given), 101%; in that of `Cc1cc(C)c(S(=O)(=O)Nc2nnc(C)s2)c(C)c1`, 102%.
The same measure, in the same setting: then `CCC(=O)Nc1nc2ccccc2n1CCN1CCOCC1`, with 98.6%; and `CNC(=O)c1nnc(Cc2ccc(F)cc2)o1`, with 93.8%.
Still for that read-out and setting: then `CCSc1nc2c([nH]c3ccccc32)c(=O)n1C`, with 105%.
Turning to `CCOc1ccccc1NC(=O)CCS(=O)(=O)c1cccc2nonc12`, the viability was 103%.
Consider `O=C1C2CC=C(Cl)CC2C(=O)N1CC1Cc2ccccc2CO1` (stereo not given), for which the viability was 96.2%.
Turning to `COc1ccc(OC)c2c1CC(C)(C)NC2=O`, the viability is 88.3%.
The same measure, in the same setting: in the case of `CCOc1ccc(N(CC(=O)NCc2ccccc2)S(=O)(=O)c2c(C)noc2C)cc1` it was 101%; in that of `COC(=O)C1=C(C)N(C)C(C)=C(C(=O)OC)C1c1cccc(Br)c1`, 72%; in that of `Cc1ccc(C2CC(c3ccc(Cl)cc3)n3nc(N)nc3N2)cc1` (stereo not given), 93.9%.
Same read-out and setting: then `COc1ccc(CNC(=O)CS(=O)Cc2nc(-c3ccccc3C)oc2C)cc1` (stereo not given), with 96.7%; and `O=C1CCCC/C1=C\Nc1ccc(Cl)cn1`, with 98.1%; and `C=CCN1C(=Nc2ccccc2)SC/C1=C\C(=O)OC`, with 89%.
On the same count and under the same terms, in the case of `O=C(CC12CC3CC(CC(C3)C1)C2)NCO` it was 100%; in that of `COc1ccc(C2C(C(N)=O)=C(C)Nc3nc(-c4ccccc4Cl)nn32)c(OC)c1` (stereo not given), 93.9%.
With `Nc1c(Br)cc(Br)c(N2CCCC2=O)c1Br`, the viability was 92.6%.
Same read-out and setting: then `Cc1ccccc1NC(=O)CSc1[nH]c(=O)cc(C)c1C#N`, with 108%; and `O=C(Cn1nc(C(=O)O)c2ccccc2c1=O)NCC1CCCO1` (stereo not given), with 103%.
The same measure, in the same setting: in the case of `Cc1cc(C(=O)NCc2ccco2)cs1` it was 106%.
The same measure, in the same setting: in the case of `Cc1cc(Nc2cccc(Cl)c2C)n2ncnc2n1` it was 94.2%.

A short description of the next test: viability of PTEN-null HCT116 cells – cell-based, HCT116 clonal line, CellTiter-Glo, pilot screen (AID 824).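 Further: 0% = 20 µM Hyamine control and 100% = vehicle cell control.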 The settings on record: HCT116 PTEN-deleted viability, 60 h, at 10 µM, stronger effect = lower value. For orientation: Cellular ATP, detected with luciferase, serves as a proxy for viable cell number.
In the case of `O=C(CN1CCOCC1)Nc1cc(Cl)ccc1Cl`, the viability was 101%.
The same measure, in the same setting: in the case of `COc1ccc(S(=O)(=O)Cc2ccc(C(=O)NC(C)C)o2)cc1` it was 99.6%; in that of `CCCCCn1c(CN2CC(C)OC(C)C2)nc2c1c(=O)n(C)c(=O)n2C` (stereo not given), 86.6%; in that of `COC(=O)C1CCN(C(=O)c2ccccc2NC(C)=O)CC1`, 99.6%.
On the same count and under the same terms, then `CCN1CCN(c2cc(C)c3cc(NC(=O)Cc4ccc(OC)c(OC)c4)ccc3n2)CC1`, with 77.2%; and `CNC(=O)c1cc2cc(OC)ccc2n1CCN(C)C`, with 87.2%.
Same read-out and setting: in the case of `COc1ccc(NC(=O)CSc2nnc(-c3ccccn3)n2N)cc1` it was 97.3%; in that of `COc1cc(C)c(N(C(C)=O)c2ccccc2)c(C)c1`, 87.3%; in that of `CCc1ccc(N2CCN(C(=O)c3ccc(OC)c(OC)c3)CC2)cc1`, 79%.
Regarding `O=C(C1CCC(CNc2c(N3CCOCC3)c(=O)c2=O)CC1)N1CCN(c2ccccc2)CC1` (stereo not given), the viability is 83.7%.
The same measure, in the same setting: in the case of `CC1(C)C(=O)OC(C(=O)c2ccccc2)C(C)(C)C1=O` (stereo not given) it was 94.8%; in that of `c1ccc(Sc2nc(N3CCCCC3)nc(N3CCCCC3)n2)nc1`, 86.5%; in that of `COC(=O)c1nc2n(n1)C(c1cccc(Cl)c1)C1=C(CC(C)(C)CC1=O)N2` (stereo not given), 99.8%.
The same measure, in the same setting: then `CCN(CC)C(=O)Cn1c(=O)n(-c2ccccc2)c(=O)n1CC(=O)N(CC)CC`, with 97.4%.
The same measure, in the same setting: in the case of `CN(C)c1ccc(C2N(c3ccc(Cl)cc3)C(=O)C3CCCN32)cc1` (stereo not given) it was 98.7%; in that of `O=C(CN1C(=O)c2ccccc2C1=O)Nc1cccc2cccnc12`, 106%.
Turning to `O=C(Cn1ncc2ccccc21)N1CCc2ccccc21`, the viability was 84.2%.
Still for that read-out and setting: then `O=C(C1CCCN(S(=O)(=O)c2ccccc2)C1)N1CCCCCC1` (stereo not given), with 94.3%.
As for `Cc1cccc(NC(=O)c2ccc(S(=O)(=O)N3CCCCC3)cc2)n1`, the viability is 87%.
The same measure, in the same setting: then `CC(=O)NC(CCS(C)(=O)=O)C(=O)Nc1cccc(Cl)c1Cl` (stereo not given), with 97%; and `Cc1cc(C)c(S(=O)(=O)Nc2nnc(C)s2)c(C)c1`, with 99.3%.
The same measure, in the same setting: in the case of `CCC(=O)Nc1nc2ccccc2n1CCN1CCOCC1` it was 99.3%.
Still for that read-out and setting: then `CNC(=O)c1nnc(Cc2ccc(F)cc2)o1`, with 98.9%.
As for `CCSc1nc2c([nH]c3ccccc32)c(=O)n1C`, the viability is 100%.
The same measure, in the same setting: then `CCOc1ccccc1NC(=O)CCS(=O)(=O)c1cccc2nonc12`, with 96.3%; and `O=C1C2CC=C(Cl)CC2C(=O)N1CC1Cc2ccccc2CO1` (stereo not given), with 101%; and `COc1ccc(OC)c2c1CC(C)(C)NC2=O`, with 96.9%.
Same read-out and setting: then `CCOc1ccc(N(CC(=O)NCc2ccccc2)S(=O)(=O)c2c(C)noc2C)cc1`, with 95.1%; and `COC(=O)C1=C(C)N(C)C(C)=C(C(=O)OC)C1c1cccc(Br)c1`, with 67.4%; and `Cc1ccc(C2CC(c3ccc(Cl)cc3)n3nc(N)nc3N2)cc1` (stereo not given), with 93.5%.
Same read-out and setting: in the case of `COc1ccc(CNC(=O)CS(=O)Cc2nc(-c3ccccc3C)oc2C)cc1` (stereo not given) it was 101%; in that of `O=C1CCCC/C1=C\Nc1ccc(Cl)cn1`, 95%; in that of `C=CCN1C(=Nc2ccccc2)SC/C1=C\C(=O)OC`, 89.8%.
`O=C(CC12CC3CC(CC(C3)C1)C2)NCO`: the viability was 104%.
On the same count and under the same terms, then `COc1ccc(C2C(C(N)=O)=C(C)Nc3nc(-c4ccccc4Cl)nn32)c(OC)c1` (stereo not given), with 94.7%.
For `Nc1c(Br)cc(Br)c(N2CCCC2=O)c1Br`, the viability is 92.7%.
In the case of `Cc1ccccc1NC(=O)CSc1[nH]c(=O)cc(C)c1C#N`, the viability is 101%.
Same read-out and setting: in the case of `O=C(Cn1nc(C(=O)O)c2ccccc2c1=O)NCC1CCCO1` (stereo not given) it was 102%; in that of `Cc1cc(C(=O)NCc2ccco2)cs1`, 99.9%.
Still for that read-out and setting: then `Cc1cc(Nc2cccc(Cl)c2C)n2ncnc2n1`, with 95%.
